# Screening data from PubChem BioAssay.
# Shown are actives, neighbours in structure and some others; about 2.6% of the full set was active somewhere.
# PABP1 MLLE inh – inhibitors of PABP1 MLLE–PAM2 peptide binding, primary screen, biochemical, fluorescence polarization, FITC-PAM2, GST-MLLE. Polyadenylate-binding protein 1 (Homo sapiens), P11940. inhibition, % at 20 µM. hit rate 0.36% among 360,000; in the data active = inhibition above about 35%, passing the limit was not always enough;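 note: plate controls were DMSO wells with GST-MLLE for no effect and wells lacking GST-MLLE protein for full effect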
# A3G deaminase – APOBEC3G DNA deaminase inhibitors, primary screen, biochemical, fluorescence, single-stranded DNA substrate, uHTS | DNA dC->dU-editing enzyme APOBEC-3G (Homo sapiens), Q9HC16 | recombinant A3G, ssDNA deamination FAM/TAMRA fluorescence | inhibition, % at 20 µM | hit rate 0.28% among 330,000;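 active = inhibition of at least 40% at 20 µM, with no more than 30% in the related APOBEC3A deaminase screen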;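 note: plate controls were DMSO wells with A3G for no effect and wells lacking A3G enzyme for full effect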
# PHOSPHO1 block – PubChem AID 1565; recombinant PHOSPHO1, absorbance phosphatase assay; Phosphoethanolamine/phosphocholine phosphatase (Homo sapiens), Q8TCT1; inhibition, % at 13.3 µM; hit rate 1.1% among 290,000; in the data active = inhibition above about 60%
# Target sequence (Q8TCT1 whole entry, looked up): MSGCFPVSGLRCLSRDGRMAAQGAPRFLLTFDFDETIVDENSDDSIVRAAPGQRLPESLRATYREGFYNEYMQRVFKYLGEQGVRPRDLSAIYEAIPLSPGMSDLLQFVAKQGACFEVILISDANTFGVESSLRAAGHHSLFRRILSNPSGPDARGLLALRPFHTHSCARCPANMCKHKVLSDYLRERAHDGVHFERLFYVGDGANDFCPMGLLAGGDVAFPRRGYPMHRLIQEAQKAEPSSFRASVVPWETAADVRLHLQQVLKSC
# APOBEC3A inh – APOBEC3A ssDNA deaminase inhibitors, primary screen, selectivity assay for APOBEC3G inhibitor project, biochemical, FAM/TAMRA oligo cleavage fluorescence | DNA dC->dU-editing enzyme APOBEC-3A (Homo sapiens), P31941 | recombinant A3A, FAM/TAMRA ssDNA deamination fluorescence | inhibition, % at 20 µM | hit rate 0.41% among 330,000 | AID 493011, 2011;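 active = at least 40% inhibition at 20 µM here, with at most 30% in a related deaminase screen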;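 note: plate controls were A3A with DMSO for no effect and wells lacking A3A enzyme for full effect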
# Target sequence (P31941 whole entry, looked up): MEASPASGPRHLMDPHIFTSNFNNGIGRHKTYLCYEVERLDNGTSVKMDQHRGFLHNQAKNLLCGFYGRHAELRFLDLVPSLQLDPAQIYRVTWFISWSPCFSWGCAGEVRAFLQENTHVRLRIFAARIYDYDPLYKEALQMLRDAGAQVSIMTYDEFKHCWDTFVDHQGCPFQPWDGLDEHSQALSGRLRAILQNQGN
# eIF4H inh – human eIF4H binding inhibitors, primary screen, translation initiation inhibitor project, biochemical, uHTS, fluorescence polarization; Eukaryotic translation initiation factor 4H (Homo sapiens), Q15056; hit rate 0.94% among 290,000; inhibition, % at 35 µM; eIF4H fluorescence polarization binding assay;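 note: calls also rest on retests at 20 µM and on dose response follow-up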
# PABP FP inh – PABP poly(A) RNA binding inhibitors, primary screen, biochemical, fluorescence polarization, uHTS; Polyadenylate-binding protein 1 (Homo sapiens), P11940; calls only at 35 µM; hit rate 1% among 290,000; AID 2014, 2009;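 note: calls also rest on retests at 20 µM and on dose response follow-up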
# Starred values were filed as active, the others as inactive; i = inactive; ? = inconclusive; / = no result shown; + = active, no number. Unless noted, the rule behind the calls is not given here.
SMILES,PABP1 MLLE inh,A3G deaminase,PHOSPHO1 block,APOBEC3A inh,eIF4H inh,PABP FP inh
S=c1nc[nH]c2c1ncn2C1CCCO1 (stereo not given),40.0*,-12.9,7.2,-6.6,2.2,i
CC(=O)Nc1ccc(NC(=O)COc2cccc3ccccc23)cc1,7.7,/,/,/,/,/
CCCCNS(=O)(=O)c1ccc2nc(SCC(=O)N3CC(C)OC(C)C3)[nH]c2c1 (stereo not given),-67.9,-4.3,75.3*,-16.0,-3.0,i
CCN(CC(=O)NCc1ccc(Cl)cc1)C(=O)/C=C/c1ccco1,-7.5,-5.0,24.3,-3.8,16.3*,+
CCc1ccc2[nH]c(=O)c(C(c3nnnn3CCOC)N3CCN(c4ccc(F)cc4)CC3)cc2c1 (stereo not given),8.3,-0.1,-12.9,-0.8,-3.0,i
CCN(CC(=O)Nc1ccc(NC(C)=O)cc1)C(=O)CCN1C(=O)C2CC=CCC2C1=O (stereo not given),-7.3,-4.6,/,0.7,/,/
O=C(NNC(=O)C1CC(c2cccnc2)=NO1)Nc1ccccc1F (stereo not given),2.7,-1.9,64.7*,-1.6,8.4,i
COCC(=O)Oc1cc(-c2ccc(C)cc2C)c(OC(=O)COC)c(-c2ccc(C)cc2C)c1,-0.5,/,/,/,/,/
CC1(C(=O)NS(=O)(=O)Cc2ccccc2C(F)(F)F)CCN1C(=O)c1ccco1 (stereo not given),2.7,/,/,/,/,/
COc1cc(/C=C/c2[nH]c(=O)[nH]c(=O)c2[N+](=O)[O-])cc([N+](=O)[O-])c1O,23.7,1.9,52.2,17.6,59.3*,+
Cc1ccccc1C(=O)N1CCN=C1SCc1ccc([N+](=O)[O-])cc1,13.3,-3.1,68.5*,-0.5,3.3,i
Cc1cc(C)n(CC(=O)N/N=C/c2ccccn2)n1,9.8,-4.8,-2.2,1.8,1.9,i
O=C(CSc1nc2ccccc2s1)CSc1nc2ccccc2s1,-0.3,-6.9,60.4*,-3.7,18.3,i
Cc1sc(NC(=O)c2ccccc2)c(C(=O)NC(C)C)c1C,11.7,-8.7,-5.3,-6.0,2.4,i
CN(C(=O)COC(=O)/C=C/c1ccc(C(F)(F)F)cc1)C1CCS(=O)(=O)C1 (stereo not given),-16.2,-7.5,24.0,-1.7,-6.7,i
Cc1nn(Cc2n[nH]c(=S)n2Cc2ccccc2)c(C)c1Cl,-15.8,24.9,99.1*,-0.6,-1.2,i
Cc1[nH]n(C(C)(C)C)c(=O)c1Sc1ccccc1,36.8,-8.5,94.5*,-3.4,2.9,i
Nc1ncnc(N2CCOCC2)c1N,-1.3,-4.9,-3.4,-3.2,87.3*,+
O=C(O)c1cccc(NC(=S)N/N=C/c2ccccc2OCc2cccc(Br)c2)c1,35.9,/,-6.2,/,53.2*,i
COc1cccc(N2CCN(c3nc(C)cc(=O)[nH]3)CC2)c1,-2.2,-15.2,35.7,-8.6,-0.1,i
CCOC(=O)c1c(C)[nH]c(C)c1C(=O)CSc1nnc(-c2ccncc2)n1C,-37.7,-13.2,81.4*,-0.5,1.6,i
O=C1OC(c2ccccc2)=N/C1=C\C=C\c1ccco1,-8.8,-6.7,-3.1,2.2,5.4,i
O=c1c2cc(N3CCOCC3)ccc2[nH]c(=S)n1Cc1ccco1,5.0,29.9,50.0,13.7,90.7*,+
CC(/C=N/n1c(-c2ccc(C)cc2)n[nH]c1=S)=C\c1ccco1,-52.3,16.6,3.4,-1.5,41.7,i
CCOc1cccc(C2/C(=C(/O)c3ccc4c(c3)CC(C)O4)C(=O)C(=O)N2CCCn2ccnc2)c1 (stereo not given),-3.5,-5.5,31.9,-7.0,-11.3,i
SMILES,PABP1 MLLE inh,A3G deaminase,PHOSPHO1 block,APOBEC3A inh,eIF4H inh,PABP FP inh
C[C@H]1CN([C@@H](C)CO)C(=O)CCCn2cc(nn2)CO[C@@H]1CN(C)C(=O)Nc1cccc(F)c1,14.6,/,/,/,/,/
CC(=O)Nc1ccc(SC[C@H](Cc2ccccc2)N2CCN(CCc3ccccc3)CCC2=O)cc1,29.6,-8.8,13.3,-0.7,-4.2,i
O=C(N=C1SC2CS(=O)(=O)CC2N1c1ccc(F)c(Cl)c1)C1CCCO1 (stereo not given),13.3,-6.1,24.0,-4.2,/,/
CC(C)n1cnc2c(NCc3ccccc3)cc(Cc3ccc(F)cc3)cc21,-1.6,-3.8,/,-0.7,/,/
Cn1cc(Cc2ccc(C(=O)NCc3ccccc3)cn2)c2ccccc21,-11.5,/,/,/,/,/
CCc1ccc(CNC(=O)C2CCCN(c3nn4c(=O)cc(C)nc4s3)C2)cc1 (stereo not given),-3.6,-8.1,-109.0,-5.5,-2.5,i
Cc1ccc(NS(=O)(=O)c2cc(NC(=O)c3ccc4c(c3)NC(=O)CS4)ccc2C)c(C)c1,25.7,35.7,3.6,-4.3,-1.0,i
CC(C)CCNC(=O)CCCC1=NS(=O)(=O)c2ccccc2N1,-1.7,-2.4,-1.0,5.2,-2.5,i
CCOC(=O)c1sc2nc3n(c(=O)c2c1C)CCC3,2.3,-2.2,-11.3,-1.4,6.4,i
CCOC(=O)/C=C(\C)Sc1cc(O)c2ccccc2c1O,61.6*,/,41.7,/,16.1,i
O=C1CCCC(=O)C1CS(=O)(=O)c1ccccc1,52.2*,-5.0,-7.2,-2.7,-7.6,i
CC(C)(C)CC(=O)NCc1cccs1,12.0,0.2,60.0*,2.5,-4.6,i
COc1cc(/C=C2\SC(=O)N(c3cccc(Cl)c3)C2=O)cc([N+](=O)[O-])c1O,84.8*,-1.2,12.9,1.3,/,/
Cc1ncc(C[n+]2csc(CCOC(=O)CC3C4CC5CC(C4)CC3C5)c2C)c(N)n1 (stereo not given),14.9,-5.9,-1.6,-5.3,27.9,+
N#CC1(c2ccccc2)CCN(S(=O)(=O)c2ccc(OC(F)(F)F)cc2)CC1,1.5,10.2,37.1,5.4,-5.9,i
COc1ccc(NC(=S)N(Cc2ccc(C(=O)O)cc2)Cc2ccc(OC)c(OC)c2)cc1,-10.2,-5.6,5.4,0.5,91.1*,+
COC(=O)C(C)(C(=O)OC)c1ccccc1[N+](=O)[O-],-0.4,-2.8,16.2,-0.8,?,+
O=C(CCC(=O)OCC(=O)c1ccc(-c2ccccc2)cc1)Nc1cccc2cccnc12,-10.1,-1.2,-0.7,1.2,-4.6,i
Cc1ccc(S(=O)(=O)N2CCOCC2)cc1C(=O)O,-9.3,-5.1,5.2,-0.1,-2.1,i
O=C1CC(c2ccccc2)Cc2nc3nc(C(F)(F)F)nn3cc21 (stereo not given),14.5,-19.8,8.3,-12.1,92.3*,+
CCN(CC)C(=S)Nc1ccc(OC)cc1,-31.2,-9.3,-5.1,-3.0,+,+
CC1CN(CCc2ccccc2)c2nc3c(c(=O)n(CC(N)=O)c(=O)n3C)n2C1 (stereo not given),7.4,0.2,27.9,-1.2,3.3,i
Cc1cc(C(=O)CSc2nnc(NCc3ccccc3)s2)c(C)n1C,9.4,0.5,91.1*,0.4,-8.9,i
O=C(CSc1ncc(-c2ccccc2)[nH]1)Nc1cccc(O)c1,26.5,-2.6,93.5*,0.5,0.8,i
